# DT40 TDP1 CPT = growth inhibition of DT40 Tdp1-/-;hTDP1 cells with camptothecin (screen for TDP1 inhibitors). AID 686979. 420,000 compounds, 12% hits. chicken DT40 Tdp1-/-;hTDP1 cells + 20 nM CPT, ATP luminescence, 48 h. Potency, µM (series often up to 46.2 µM), actives largely listed as inhibitors; note: nearly all actives have a fitted effect of over 55% in size
#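 Cell growth measured by CellTiter-Glo luminescence after a minimum 48 h, 37 C compound exposure with 20 nM CPT in Tdp1-knockout DT40 cells stably expressing hTDP1, seeded 400/well; qHTS titration format.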
# HT1080NT lethal = kills 2HG-producing HT-1080-NT fibrosarcoma cells; 360,000 compounds, 1.6% hits; AID 686970; Potency, µM (series often up to 46.1 µM), usual class: cytotoxic; HT-1080-NT fibrosarcoma viability, CellTiter-Glo ATP luminescence, 48 h;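 note: NT is the 2HG producing partner of a matched IDH1 knockdown line; nearly all actives have a fitted effect of over 55% in size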
#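 750 cells/well, RPMI + 5% FBS; 2 h settle, compound pin-transfer, 48 h at 37 degrees C. CellTiter-Glo 10 min RT, luminescence. Normalized to DMSO and media-only wells.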
# HepG2 tox = HepG2 cytotoxicity, counter-screen for TGF-b inhibitors | HepG2 CAGA-GFP viability, ATP luminescence, 18 h | Potency, µM (doses to about 46.1 µM), usual class: cytotoxic | AID 588856 | 410,000 compounds, 0.76% hits
#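 HepG2 CAGA-GFP cells (1000/well, DMEM with 1% FBS) received compound, then TGF-beta at 500 pg/mL final, and were incubated 18 hours at 37 degrees C. Viability was read by CellTiter-Glo luminescence. Media-only wells were set as complete cell-killing and DMSO as no toxicity.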
# TDP1 cell noCPT = qHTS for Inhibitors of human tyrosyl-DNA phosphodiesterase 1 (TDP1): qHTS in cells in absence of CPT; DT40 Tdp1-/- hTDP1 cells, no CPT, ATP luminescence, 48 h; Potency, µM (highest dose often 46.2 µM), most hits filed as inhibitors; 420,000 compounds, 15% hits; note: nearly all actives have a fitted effect of over 55% in size
#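 Stably hTDP1-transfected Tdp1-null chicken DT40 cells were treated with library compounds minus camptothecin and grown for at least 48 hr at 37 °C, after which cellular ATP was quantified by luminescence.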
# HT1080 IDH1KD tx = kills HT-1080 cells with IDH1 knockdown; 360,000 compounds, 2% hits; AID 686971; HT-1080 IDH1 knockdown viability, ATP luminescence, 48 h; Potency, µM (doses to about 46.1 µM), usual class: cytotoxic
#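 Knockdown cells (IDH1KD HT-1080) received compounds 2 h after plating at 750 cells/well and were kept 48 h at 37 °C in 5% FBS RPMI. A CellTiter-Glo luminescence read gave % activity for curve fitting.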
# TGFb inhibitor = blocks TGF-b signaling; Potency, µM (top dose mostly 46.1 µM), most hits filed as inhibitors; AID 588855; 410,000 compounds, 1.2% hits; HepG2 CAGA-GFP TGF-b/SMAD3 reporter, GFP fluorescence, 18 h; TGF-beta stimulated, 500 pg/mL final; note: nearly all actives have a fitted effect of over 65% in size
#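 Read-out: total well GFP (ex488/em500-530) summed from mean per-cell fluorescence. Cells: HEPG2 CAGA-GFP, 1% FBS DMEM, 18 h at 37 degrees C with 500 pg/mL final TGF-beta. Unstimulated wells served as the full-inhibition control; stimulated DMSO wells = 0%.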
# A number is an active result; n = inactive; u = inconclusive; x = no result shown. In the library only some 17% were active in any assay of this set; here they are far more common. Calls come from the whole dose curve; as a rule, active = well fitted curve in the direction sought with a large enough effect; inconclusive = small, poorly fitted or top-dose-only effect, or another doubt; inactive = no such curve, though single readings can be large; an effect the other way counts as inactive or inconclusive.
SMILES,DT40 TDP1 CPT,HT1080NT lethal,HepG2 tox,TDP1 cell noCPT,HT1080 IDH1KD tx,TGFb inhibitor
Cc1cc(NCCCOC(C)C)n2c(nc3ccccc32)c1C#N,u,n,n,26µM,n,n
COc1cc(C(=O)Nc2cc3c4c(c2)CC(=O)N4CCC3)cc(OC)c1OC,n,n,n,n,n,n
O=C(Nc1ccc([N+](=O)[O-])cc1)C(Cc1ccccc1)N1C(=O)c2cccc3cccc(c23)C1=O (centres undefined),u,u,n,5.2µM,n,n
C=CCSc1nc2sc(-c3ccccc3)cc2c(=O)n1N,n,n,n,u,n,n
O=C(Nc1ccc(Cl)cc1)NC1CCCCC1Cc1ccco1 (centres undefined),u,u,n,18.4µM,u,n
CCc1nc2c(OCc3ccc(C#N)cc3)cccn2c1N(C)C(=O)c1cccs1,n,n,n,n,n,n
Cc1cc(=O)[nH]c2nnc(SCc3cccc(F)c3)n12,n,x,n,n,x,n
N#Cc1nc(NCC(F)F)nc(Nc2cc(F)cc(F)c2)n1,x,x,n,x,x,15.8µM
CC(=O)c1ccc(NS(=O)(=O)c2ccc3c(c2)NC(=O)CCS3)cc1,x,x,n,x,x,n
CCc1nnc(N/N=C/c2ccc(N3CCC(C)CC3)c([N+](=O)[O-])c2)n1N,u,u,11µM,u,33µM,10µM
CC(C(=O)Nc1sc2c(c1C(=O)NCC1CCCO1)CCC2)N1C(=O)c2ccccc2C1=O (centres undefined),n,n,n,n,n,n
CCN(c1ccccc1)S(=O)(=O)c1ccc(Cl)c(C(=O)NC2CCN(Cc3ccccc3)CC2)c1,9.2µM,n,n,6.5µM,n,u
O=C(OCc1ccccc1)N1CCC2CC1c1cc(/C=C/CCCSc3ncccn3)ccc12 (centres undefined),u,n,n,23µM,n,n
CN(C)S(=O)(=O)c1cccc(NC(=S)NN=C(Cc2ccccc2)Cc2ccccc2)c1,5.8µM,n,n,5.2µM,n,n
Cc1ccc(C(O)c2ccc(-n3ccnc3)cc2)cc1 (centres undefined),u,n,n,14.6µM,n,n
CCn1c(=O)cc(OCC(=O)N2CCN(c3cccc(Cl)c3)CC2)c2ccccc21,23µM,x,n,15µM,x,n
Cc1cccc(C)c1NC(=O)CNC(=O)c1ccc(NS(=O)(=O)c2ccc3[nH]c(=O)[nH]c3c2)cc1,n,n,n,n,n,n
CN1CCc2c(sc3c2c(=O)n(-c2ccc(Cl)cc2)c2nncn32)C1,u,n,n,u,n,n
Cc1nc2cc(C(F)(F)F)ccc2n1C1CCN(CC(=O)NC(C)(C)C)CC1,18µM,n,n,u,n,n
O=C(COc1ccccc1)Nc1ccc(N2CCN(C(=O)c3ccco3)CC2)cc1,n,n,n,n,n,n
N=C1SCC(=O)N1c1ccc(Cl)cc1,n,n,n,n,n,n
CCc1ccccc1NC(=O)CN1C(=O)C2CCCN2c2ccc(S(=O)(=O)N(CC)CC)cc21 (centres undefined),n,x,n,n,x,n
CCN(CC)c1cc(C)c2cc(NC(=O)CNC(C)=O)ccc2n1,n,n,n,n,n,n
CC(C)NC(=O)c1nn(C)c2ccccc12,n,n,n,n,n,n
Cc1noc(/C=C/c2cccnc2)c1[N+](=O)[O-],21µM,21µM,n,13µM,u,u
SMILES,DT40 TDP1 CPT,HT1080NT lethal,HepG2 tox,TDP1 cell noCPT,HT1080 IDH1KD tx,TGFb inhibitor
Cc1ccc2oc3c(c(=O)c2c1)C1(C(=O)N(C)c2ccccc21)N(CCCO)C3=O (centres undefined),n,x,n,n,x,u
CCSc1nnc(SCC(=O)NC2CCCCC2)s1,n,n,2µM,n,n,n
COc1cc(C2C(C(=O)c3ccc(C)o3)=C(O)C(=O)N2c2cc(C)on2)ccc1OCc1ccccc1 (centres undefined),u,n,n,29µM,n,n
O=c1nc2n(CCO)c3ccccc3cc-2c(=O)[nH]1,n,n,n,n,n,n
O=C(Nc1ccc2c(c1)N(C1CCCC1)C(=O)c1ccccc1S2)c1ccccc1,u,x,n,12µM,x,n
CCNc1ncc2nc(CCc3ccccc3)c(=O)n(Cc3cccc(OC)c3)c2n1,n,x,x,n,x,x
COc1ccc(NC(=O)CC2C(=O)N(c3ccc(F)cc3)C(=O)N2Cc2ccc3c(c2)OCO3)cc1 (centres undefined),n,x,n,u,x,n
CCOC(=O)C1(Cc2ccc(OC)cc2)CCN(C(=O)C2=CCCC2)CC1,u,n,n,18µM,n,n
NC(=O)Cc1nc(-c2ccc([N+](=O)[O-])cc2)cs1,10µM,n,n,u,n,n
COc1ccc(-c2sc(Nc3ccccc3)n[n+]2-c2ccc(F)cc2)cc1Br,5.8µM,u,n,18µM,n,n
COc1ccc(-c2coc3c(C(=O)Nc4cccnc4)cccc23)c(C)c1,18µM,u,n,8.2µM,u,n
CCOCCCn1c(SCC(=O)NC(C)(C)C)nc2ccccc2c1=O,n,n,n,n,n,n
COc1ccc(-n2c(C)cc(C(=O)COc3ccc(C)nc3[N+](=O)[O-])c2C)cc1,5.2µM,n,n,3.7µM,n,u

# Bioassay records as filed in PubChem BioAssay.
